An excerpt weighted towards active compounds, which were near 11% of everything screened.
HPGD block – inhibitors of human 15-hydroxyprostaglandin dehydrogenase (HPGD) | P15428 | purified HPGD, NADH fluorescence kinetic, PGE2 substrate | Potency, µM, actives largely listed as inhibitors | 4.3% of 150,000 active
Target sequence (P15428 whole entry, looked up): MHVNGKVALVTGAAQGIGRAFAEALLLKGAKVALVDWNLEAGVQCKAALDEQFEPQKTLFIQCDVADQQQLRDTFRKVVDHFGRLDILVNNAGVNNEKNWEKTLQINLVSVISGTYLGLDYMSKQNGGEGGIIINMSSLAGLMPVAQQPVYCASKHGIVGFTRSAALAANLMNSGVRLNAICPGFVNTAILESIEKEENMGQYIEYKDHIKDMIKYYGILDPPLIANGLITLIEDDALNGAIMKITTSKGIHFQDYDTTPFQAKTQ
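20 nM HPGD preincubated 15 min at room temperature with compound in 50 mM Tris-HCl pH 8, 0.01% Tween 20. Started with 1 mM NAD+ and 30 uM prostaglandin E2; NADH fluorescence (360/450 nm) read 5 times over 30-s intervals, last minus first.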
NPSR antagonist – antagonists of human neuropeptide S receptor cAMP signaling. Q6W5P4. CHO-NPSR cells, cAMP TR-FRET, antagonist mode. Potency, µM (doses to about 38.3 µM), hits mostly inhibitors. 1% of 220,000 active. AID 1461; active = well fitted curve in the direction sought with a large enough effect; inconclusive = small, poorly fitted or top-dose-only effect, or another doubt; inactive = no such curve, though single readings can be large; an effect the other way counts as inactive or inconclusive; also: nearly all actives have a fitted effect of over 50% in size
Target sequence (Q6W5P4 whole entry, looked up): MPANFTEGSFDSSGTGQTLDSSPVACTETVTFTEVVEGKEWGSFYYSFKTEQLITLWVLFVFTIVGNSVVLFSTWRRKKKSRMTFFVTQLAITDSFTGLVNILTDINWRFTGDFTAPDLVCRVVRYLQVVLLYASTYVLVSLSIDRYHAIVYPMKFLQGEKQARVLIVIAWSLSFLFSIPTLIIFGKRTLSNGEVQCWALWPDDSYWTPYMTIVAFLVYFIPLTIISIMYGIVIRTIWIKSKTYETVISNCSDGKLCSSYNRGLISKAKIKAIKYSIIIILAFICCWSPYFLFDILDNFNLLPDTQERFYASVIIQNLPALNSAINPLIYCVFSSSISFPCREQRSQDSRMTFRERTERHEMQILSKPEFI
IMPase Li inh – IMPase inhibition in cells with lithium potentiation; CHO-M1 cells, IP1 TR-FRET (IP-One), carbachol + lithium; Potency, µM (top dose mostly 59.4 µM), hits mostly inhibitors; 0.35% of 210,000 active; active = well fitted curve in the direction sought with a large enough effect; inconclusive = small, poorly fitted or top-dose-only effect, or another doubt; inactive = no such curve, though single readings can be large; an effect the other way counts as inactive or inconclusive;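 also: IP1 builds up when IMPase is blocked and the TR-FRET signal falls; nearly all actives have a fitted effect of over 50% in size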
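CHO-M1, 2000 cells/well, 16–30 h culture; cpd + low Li+, 30 min 37C; lysis with d2-IP1/Eu-anti-IP1 Ab, 10 min RT; TR-FRET 665/620 ratio and 620 channel; AC50 via Hill.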
PNC assembly inh – perinucleolar compartment assembly inhibition; 3.1% of 140,000 active; AID 2417; PC3M PTB-GFP, PNC prevalence imaging, 16 h; active compounds read low; activity change (PNC), negative = inhibition, % at 10 µM;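 active = readout at or below -70, meaning at least 70% loss of cells showing the perinucleolar compartment, a nuclear body marking cancer cells; inconclusive = readout between -30 and a set limit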
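Read-out is percentage of cells bearing a perinucleolar compartment, from automated 20x imaging of fixed, Hoechst-stained PC3M PTB-GFP cells. Cells were seeded 4 h, then exposed 16 h to compound (23 nl of library stock) in duplicate plates.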
ALDH1A1 block – blocks purified human ALDH1A1 activity. P00352. Purified ALDH1A1, NADH fluorescence, propionaldehyde substrate. Potency, µM (titrated, usually from 75.3 µM), hits mostly inhibitors. 7.3% of 220,000 active. AID 1030
IMPase inh – IMPase inhibition in cells; inhibition (IP1 accumulation), % at 46.1 µM; 120,000 tested, under 10 active; P97697; CHO-M1 cells, IP1 accumulation, HTRF TR-FRET ratio; active = well fitted curve in the direction sought with a large enough effect in the signal ratio, not every such curve was filed as active; inconclusive = small, poorly fitted or top-dose-only effect, or a change in a side signal; inactive = no such curve, though single readings can be large or run the other way; the % refers to the signal ratio;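 also: cells stimulated with carbachol in lithium chloride buffer; higher means more IMPase inhibition seen as more IP1 and lower FRET ratio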
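The IP-One HTRF competitive assay in carbachol-stimulated CHO-M1 cells quantifies cellular IP1. Compounds spanned up to 46 uM final, and activity is expressed as AC50 from concentration-response fits of the ratio and donor data.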
Hits are given with their value; i = inactive; ? = inconclusive; nt = not tested or not shown; [ ] = remark or other dose. Unless noted, calls follow the shape of the dose curve; as a rule, active = well fitted inhibition curve with a large enough effect (not every such curve was filed as active); inconclusive = small, poorly fitted or top-dose-only effect, or another doubt; inactive = no such curve, though single readings can be large or run the other way.

SMILES	HPGD block	NPSR antagonist	IMPase Li inh	PNC assembly inh	ALDH1A1 block	IMPase inh
COCCOc1cc(N(CC(=O)N(C)C)S(=O)(=O)c2ccccc2)c(Cl)cc1Cl	nt	i	i	nt	i	nt
CCOC(=O)c1cnc(SCC(=O)Nc2ccc(N3CCOCC3)cc2)nc1N	i	i	i	i	i	i
COC(=O)c1cc(N=CC2=C(O)CC(C)(C)CC2=O)cc(C(=O)OC)c1	i	i	i	i	?	nt
COC(=O)Cn1c2ccc(F)cc2c2nc(C)sc21	i	i	i	i	?	i
COC(=O)CN1C(=O)C(O)(CC(=O)c2ccc(Br)cc2)c2ccccc21 (configuration not stated)	i	i	i	i	0.355µM	i
Cc1ccc(-n2nnnc2-c2cccnc2)cc1	nt	i[7.67 µM]	nt	nt	nt	nt
CCCCOc1ccc(-c2c(C#N)c(N)[nH]c(=S)c2C#N)cc1	nt	i	nt	nt	nt	nt
Cc1ccc(S(=O)(=O)Nc2ccccc2/C=N/c2nc3ccccc3n2C(C)C)cc1	i	i	i	-92	i	i
CCCn1nc(C(=O)OCC(=O)Nc2cccc(OC)c2)c2ccccc2c1=O	nt	i	i	nt	i	nt
CCC12CCCN3CCC4(C(=C(C(=O)OC)C1)Nc1ccccc14)C32 (configuration not stated)	i	i	i	?	20µM	i
CC(C)NC(=O)c1ccccc1NC(=O)Cc1ccc(Br)cc1	nt	i	i	nt	i	nt
COc1ccccc1-c1ccc(NC2CCCC2)nn1	6.31µM	i	i	i	i	i
CSC1=C(C#N)C(c2ccc(C(C)C)cc2)CC(=O)N1 (configuration not stated)	i	i	i	i	?	i
c1ccc2c(c1)oc1c(NCCN3CCOCC3)ncnc12	i	i	i	?	i	i
COc1ccc(C(C)=O)cc1COC(=O)CNC(=O)c1ccccc1F	?	i	i	?	7.1µM	i
CCCCS(=O)(=O)N1CCc2nc(-c3ccc(OC)cc3C)c3c(c2C1)CO[C@@H](c1ccccc1)C3	i	nt	i	nt	0.45µM	nt
COc1ccccc1N1CCN(C(CNS(C)(=O)=O)c2cccnc2)CC1 (configuration not stated)	nt	i	i	nt	10µM	nt
CC1=Nn2c(nc(-c3ccccc3)c2-c2ccccc2)N(CC(N)=O)C(=O)C1	i	i	i	?	i	i
CCOC(=O)c1nnc(-c2ccc(C)cc2)nc1Sc1ccc(Cl)cc1	i	i	i	?	i	i
CC1(C)COC(/C=C/c2cccc([N+](=O)[O-])c2)=N1	nt	i	i	nt	14µM	nt
CS(=O)(=O)N1CCN(c2ccc([N+](=O)[O-])c(NCc3cccnc3)c2)CC1	nt	i	i	nt	i	nt
Nc1sc2c(c1C(=O)NCCc1ccccc1)CCC2	nt	i	i	nt	20µM	nt
CNc1nc(-c2c[nH]c3ccccc23)cs1	i	i	i	i	7.1µM	i
CC(C)CCN1CCN(Cc2ccsc2)CC1CCO (configuration not stated)	nt	i	i	nt	i	nt
COCCCN(CCCN)Cc1ccco1	i	i	i	i	i	i
SMILES	HPGD block	NPSR antagonist	IMPase Li inh	PNC assembly inh	ALDH1A1 block	IMPase inh
Nc1c(C(=O)NCC2CCCO2)sc2nc3c(c(-c4ccco4)c12)CC/C3=C\c1ccco1 (configuration not stated)	20µM	i	i	?	?	nt
NC(=O)CSc1nnc(-c2ccc([N+](=O)[O-])cc2)o1	nt	i	i	nt	i	nt
CC(C)(C)n1nc2c(c1NC(=O)COc1ccccc1F)CS(=O)(=O)C2	nt	i	i	nt	i	nt
N/C(=N\OC(=O)N1c2ccccc2Sc2ccccc21)c1ccccc1	17.8µM	i	i	?	i	i
Cc1[nH]c2ccccc2c1N=Nc1ccccc1C(=O)O	14.1µM	i	i	i	?	nt
CCOC(=O)C1(CCOc2ccccc2)CCN(Cc2ccc(COC)o2)CC1	nt	i	i	nt	i	nt
Cc1ccc(OCCOCCn2ccnc2)c(Br)c1	i	i	i	i	i	i
C=CCn1c(=O)/c(=C2/Sc3ccccc3N2CC)s/c1=C1/C(=O)NN=C1C	nt	i	i	nt	20µM	nt
CC(C)C(=O)NCCSc1c[nH]c2ccccc12	i	i	i	i	i	i
O=C(CCn1c(=O)[nH]c2ccsc2c1=O)N1CC(=O)N(CCc2ccccc2)C(=O)C1	i	i	i	i	i	i
COC(=O)c1ccc(CC(=O)c2ccc(O)cc2O)o1	32µM	i	i	i	?	?
Cc1cccc(NC(=S)NC(=O)CCc2ccccc2)c1C	i	?	i	i	13µM	i
Cc1ccc2cc3cc(C(=O)N(CC(=O)NC4CCCC4)c4cccc(C)c4C)sc3nc2c1	?	?	i	-106	i	i
O=C(N/N=C/c1ccc(F)cc1)c1sccc1OCc1ccc(F)cc1	i	i	i	i	i	i
CCOC(=O)N1CCN(C2CC(=O)N(c3ccc(Cl)c(Cl)c3)C2=O)CC1 (configuration not stated)	?	i	i	-100	14µM	i
Cc1cccc(-n2c(O)c(C=NC3CCS(=O)(=O)C3)c3ccccc3c2=O)c1 (configuration not stated)	i	i	i	i	15.8µM	i
COc1ccc(CNC(=O)c2cc(-c3ccco3)on2)cc1	i	i	i	i	3.5µM	i
c1ccc(-c2cnc(SCCN3CCOCC3)n2CC2CCCO2)cc1 (configuration not stated)	i	i	i	i	10µM	?
CC(C)N1C(=O)S/C(=C/c2ccc(Sc3nc4ccccc4[nH]3)o2)C1=O	i	i	i	?	7.1µM	i
CC(=O)c1ccc(N2CCN(C(=O)c3nn(Cc4ccccc4)c(=O)c4ccccc34)CC2)cc1	nt	i	i	nt	?	nt
COCCn1c(SCc2cc(C(C)=O)ccc2OC)nc2cc(Cl)ccc2c1=O	i	i	i	i	18µM	nt
CCn1c2c(c3cc(Br)ccc31)CCC/C2=N\O	i	i	11.2µM	i	i	?
CN1N=C(C(=O)N2CCN(c3ccc([N+](=O)[O-])cc3)CC2)CCC1=O	i	i	i	-94	?	nt
C=CCn1c(O)c(N=NC(=S)Nc2ccccc2C)c2cc(S(=O)(=O)N3CCOCC3)ccc21	i	i	i	?	10µM	nt
O=C(N=Nc1ccc(NOC(=O)c2ccccc2Br)cc1)c1ccccc1O	nt	i	i	nt	22.4µM	nt
SMILES	HPGD block	NPSR antagonist	IMPase Li inh	PNC assembly inh	ALDH1A1 block	IMPase inh
Cc1cccc2nc3ccccc3nc12	nt	i	i	nt	i	nt
CCOc1c(Br)cc(CNc2ccc3c(c2)OCCO3)cc1OC	?	?	i	-98	i	i
CCc1cccc(CC)c1NC(=O)CSc1nc2ccc(N3C(=O)C4C5C=CC(C5)C4C3=O)cc2s1 (configuration not stated)	8.91µM	i	i	i	?	i
CCN(CC)P(=O)(Nc1ccccc1Br)c1ccc(N(C)C)cc1NC(=O)c1ccco1 (configuration not stated)	nt	7.9µM	i	nt	i	nt
c1ccc(N/N=C(\Cc2nc3ccccc3[nH]2)c2ccccc2)cc1	?	i	i	i	28.2µM	nt
COc1ccc(C2CC(=O)C(CS(=O)(=O)c3ccccc3)C(=O)C2)cc1 (configuration not stated)	nt	i	i	nt	7.9µM	nt
Cc1ccc(S(=O)(=O)NC2CCCCC2)c2nsnc12	i	i	i	i	16µM	nt
NS(=O)(=O)c1ccc(NC(=S)N2CCN(c3cccc(Cl)c3)CC2)cc1	25.1µM	i	i	i	i	nt

Compound activity (PubChem)
